Experimental findings from PubChem BioAssay (Tox21) are described below.

Results filed as inconclusive are left out. Where a call stands in place of a potency, no number is given. Activity calls are given as the source filed them. The call rests on the fitted dose curve.
Potency means the concentration at half of the fitted maximal effect.

For the assay, the target named is Peroxisome proliferator-activated receptor gamma (Homo sapiens) (UniProt P37231). As to the kind of experiment: qHTS assay to identify small molecule antagonists of the peroxisome proliferator-activated receptor gamma (PPARg) signaling pathway (AID 743191). Further: nearly all actives have a fitted effect of over 30% in size. The following applies: HEK293H PPARg-UAS-bla, beta-lactamase ratio, antagonist, 17 h; series mostly up to 62.6 µM. The text has this: U.S. Tox21 Program National Center for Advancing Translational Sciences [NCATS] NIH Chemical Genomics Center [NCGC] U.S. Environmental Protection Agency [EPA] National Institutes of Environmental Health Sciences [NIEHS] National Toxicology Program [NTP] U.S. Food and Drug Administration [FDA] Tox21 Assay Overview: The peroxisome proliferator-activated receptors (PPARs) are lipid-activated transcription factors of the nuclear receptor superfamily with three distinct subtypes namely PPAR alpha, PPAR delta (also called PPAR beta) and PPAR gamma (PPARg). All these subtypes heterodimerize with Retinoid X receptor (RXR) and these heterodimers regulate transcription of various genes. PPAR-gamma receptor (glitazone receptor) is involved in the regulation of glucose and lipid metabolism. To identify the compounds that inhibit PPAR-gamma signaling, GeneBLAzer PPAR gamma UAS-bla HEK293H cell line (Invitrogen, Carlsbad, CA, USA) containing a beta-lactamase reporter gene under control of an Upstream Activator Sequence (UAS) was used to screen the Tox21 compound library.
Peroxisome proliferator-activated receptor gamma (Homo sapiens), sequence (P37231 whole entry, looked up): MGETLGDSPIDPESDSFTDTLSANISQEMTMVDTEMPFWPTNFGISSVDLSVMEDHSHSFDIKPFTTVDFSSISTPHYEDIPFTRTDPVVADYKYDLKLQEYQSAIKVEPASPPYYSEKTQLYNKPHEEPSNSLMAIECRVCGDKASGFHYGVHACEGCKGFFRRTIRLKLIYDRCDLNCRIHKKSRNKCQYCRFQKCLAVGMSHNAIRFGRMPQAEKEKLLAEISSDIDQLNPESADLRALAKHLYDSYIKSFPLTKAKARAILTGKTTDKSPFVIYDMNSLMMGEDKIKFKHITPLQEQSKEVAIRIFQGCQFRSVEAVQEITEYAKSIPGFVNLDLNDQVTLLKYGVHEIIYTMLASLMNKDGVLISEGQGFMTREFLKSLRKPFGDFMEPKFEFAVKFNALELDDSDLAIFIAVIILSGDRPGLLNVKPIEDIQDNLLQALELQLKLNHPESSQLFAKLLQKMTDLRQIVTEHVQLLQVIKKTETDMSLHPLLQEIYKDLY
Tox21 Assay Protocol Summary: PPARg-bla cells were dispensed at 3000 cells/6uL/well in 1536-well black wall/clear bottom plates using a Multidrop Combi (Thermo Fisher Scientific, Waltham, MA) dispenser. After the assay plates were incubated at 37C and 5% CO2 for 5 h, 23 nL of compounds dissolved in DMSO, positive controls or DMSO only was transferred to the assay plate by a Pintool station (Kalypsys, San Diego, CA). The assay plates were incubated at 37C for 17 h. After 1 uL of LiveBLAzerTM B/G FRET substrate was added using a Bioraptr Flying Reagent Dispenser (FRD) workstation (Beckman Coulter, Indianapolis, IN, USA), the plates were incubated at room temperature for 1 h, and fluorescence intensity was measured by an Envision plate reader (PerkinElmer, Shelton, CT).
Background: Quantitative high-throughput screening tests each substance at several concentrations.
For `OCC1CO1` (stereo not given), the Potency result is “inactive”.
The same measure for `CCC1(C2=NCCN2)Cc2ccccc2O1` (stereo not given): “inactive”; for `CC(CC(C(N)=O)(c1ccccc1)c1ccccc1)N(C)C` (stereo not given): “inactive”.
The same measure for `O=C([O-])c1ccccn1.O=C([O-])c1ccccn1.O=C([O-])c1ccccn1.[Cr+3]`: “inactive”; for `CC[N+]1(CCOC(=O)C(O)(c2ccccc2)c2ccccc2)CCCCC1`: “inactive”.
With `CCCCC(CC)COC(=O)c1c(Br)c(Br)c(Br)c(Br)c1C(=O)OCC(CC)CCCC` (stereo not given) the entry was “inactive”.
As for `CCc1cnc(C2=NC(C)(C(C)C)C(=O)N2)c(C(=O)O)c1` (stereo not given), the Potency result was “inactive”.
The same measure for `C[N+]1(CCC(C(N)=O)(c2ccccc2)c2ccccc2)CCCCC1`: “inactive”; for `N#CC(C#N)=C(C#N)C#N`: “inactive”.
With `Nc1ccc2c(c1)Cc1ccccc1-2` the entry was “inactive”; with `O=P(OCC(Br)CBr)(OCC(Br)CBr)OCC(Br)CBr` (stereo not given), 44.2 µM (active); with `C1CS1`, “inactive”.
Turning to `CCCCCBr`, the Potency result was “inactive”.
The same measure for `CCCC1CCCCN1` (stereo not given): “inactive”.
The same measure for `Clc1ccc2ccccc2c1`: “inactive”; for `c1ccc2c(c1)sc1ccccc12`: “inactive”; for `CN(C1CCCCC1)C1CCCCC1`: “inactive”.
With `CCCC[N+]1(C)[C@@H]2CC(OC(=O)[C@H](CO)c3ccccc3)C[C@H]1[C@@H]1O[C@@H]12` (stereo not given in full) the entry was “inactive”; with `CCC1(CCC(C)C)C(=O)NC(=O)NC1=O`, “inactive”; with `CC(C)(C)NCC(O)c1cc(Cl)c(N)c(C(F)(F)F)c1` (stereo not given), “inactive”.
Take `C=CCN1C[C@H](C)N([C@H](c2ccc(C(=O)N(CC)CC)cc2)c2cccc(OC)c2)C[C@H]1C`: the Potency entry is “inactive”.
The same measure for `C[C@]12CC[C@H]3[C@@H](CCC4=CC(=O)CC[C@@H]43)[C@@H]1CC[C@@H]2OC(=O)CCc1ccccc1`: “inactive”; for `FC(F)OC(F)(F)C(F)Cl` (stereo not given): “inactive”.
The same measure for `Cc1ccccc1`: “inactive”.
The same measure for `COC1CC(=C(c2cccs2)c2cccs2)C[N+](C)(C)C1` (stereo not given): “inactive”.
For the compound `OCCCl`, the Potency entry was “inactive”.
With `C=CCSSCC=C` the entry was “inactive”; with `Cc1nc(N(C)C)nc(OC(=O)N(C)C)c1C`, “inactive”.
The same measure for `COc1ccc(C(O)(c2cncnc2)C2CC2)cc1` (stereo not given): “inactive”.
With `N#CC(C#N)=Cc1ccc(O)c(O)c1`, the Potency result was “inactive”.
For `CC(C)CCCCCCCOC(=O)c1ccccc1C(=O)OCCCCCCCC(C)C`, the Potency entry is “inactive”.
With `CC(C)[C@@H](C(=O)O[C@@H](C#N)c1cccc(Oc2ccccc2)c1)c1ccc(Cl)cc1`, the Potency result was “inactive”.
With `CCCC(C)(COC(N)=O)COC(=O)NC(C)C` (stereo not given) the entry was “inactive”; with `Nc1cc(Cl)cc(C(=O)O)c1Cl`, “inactive”.
The same measure for `CCCCCl`: “inactive”; for `C[N+](C)(C)CC1CO1` (stereo not given): “inactive”; for `CC(C)C1(C)N=C(c2ncccc2C(=O)O)NC1=O` (stereo not given): “inactive”.
`Cc1nc2ccccc2c(=O)n1-c1ccccc1Cl`: the Potency result is “inactive”.
The same measure for `O=C(O)C(Cl)(Cl)Br`: “inactive”.
Turning to `CCC(=O)O[C@@H]1C=C2CCC3C(CCC4(C)C3CC[C@@H]4OC(=O)CC)C2CC1` (stereo not given in full), the Potency entry is “inactive”.
